Assay results taken from PubChem BioAssay.
The source made the active and inactive calls. The rule behind the calls is not given here.

The compounds below were run against Pantothenate synthetase (Mycobacterium tuberculosis (strain ATCC 25618 / H37Rv)) (UniProt P9WIL5) (assay: Coupled enzyme confirmation of inhibitors against recombinant Mtb PanC (AID 375;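 note: 0% = full reaction with vehicle and 100% = no enzyme background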)). Settings: coupled enzyme assay; at 10 µM, hits give high values.
Pantothenate synthetase (Mycobacterium tuberculosis (strain ATCC 25618 / H37Rv)), sequence (P9WIL5 whole entry, looked up): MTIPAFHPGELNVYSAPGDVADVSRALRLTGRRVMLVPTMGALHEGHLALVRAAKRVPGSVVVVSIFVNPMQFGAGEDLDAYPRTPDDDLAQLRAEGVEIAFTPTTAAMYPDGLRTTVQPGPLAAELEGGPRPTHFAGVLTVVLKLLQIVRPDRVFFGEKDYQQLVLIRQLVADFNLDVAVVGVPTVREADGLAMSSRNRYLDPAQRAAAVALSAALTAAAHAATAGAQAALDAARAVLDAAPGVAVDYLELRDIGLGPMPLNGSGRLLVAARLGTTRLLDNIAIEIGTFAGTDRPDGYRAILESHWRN

Structure (SMILES)	inhibition
CCNc1ccc2c(Cl)cc(=O)oc2c1	5% (inactive)
COc1cc(C(c2sc3nc(C)nn3c2O)N2CC(C)CC(C)C2)cc(OC)c1OC (stereo not drawn)	0% (inactive)
CCOC(=O)CSc1nc2ccccc2c(=O)n1NC(=O)c1ccccc1	1% (inactive)
COc1cc(NC(=O)CC(C)C)ccc1NC(=O)c1ccco1	1% (inactive)
C=Cn1nc(C)c2ccccc2c1=O	0% (inactive)
CCOc1cc(C2C(C#N)=C(N)OC(C)=C2C(C)=O)cc(Br)c1O (stereo not drawn)	1% (inactive)
O=C(NCc1ccccn1)C(C(=O)c1ccc(F)cc1)n1ccccc1=O (stereo not drawn)	5% (inactive)
CCOc1cc(NC(=O)c2ccco2)c(OCC)cc1NC(=O)COc1ccccc1C	0% (inactive)
Cc1c(=O)n(OCc2ccccn2)c2ccccc2[n+]1[O-]	0% (inactive)
Cc1cc(NC(=O)C(C)(C)C)no1	0% (inactive)
CC(C)Cc1nc2oc3c(N4CCN(CCO)CC4)ncnc3c2c2c1CCCC2	0% (inactive)
CCOc1ccccc1C(=O)NCCCn1ccnc1	14% (inactive)
O=C(O)CC1Sc2nc3ccccc3n2C1=O (stereo not drawn)	0% (inactive)
Cc1ccc(CCNC(=O)C2CCN(S(=O)(=O)c3ccc4c(c3)CCC(=O)N4)CC2)cc1	0% (inactive)
O=C1c2ccccc2C(=O)N1CNc1ccccc1	0% (inactive)
COc1cccc(OCCOCCN(C)CCO)c1	2% (inactive)
C=CS(=O)(=O)c1ccc(Oc2ccc(S(=O)(=O)C=C)cc2)cc1	10% (inactive)
CCOC(=O)c1cc(C)n(CCCN2CCOCC2)c1C	0% (inactive)
CC(C)n1nnnc1SCC(=O)Nc1ccccc1N1CCOCC1	1% (inactive)
Cc1cc(NC(=O)c2cnn3cccnc23)no1	3% (inactive)
Cn1c(=O)c2c(nc(NCc3ccc4c(c3)OCO4)n2Cc2ccccc2F)n(C)c1=O	3% (inactive)
Cc1cccc(C(=O)N2CCC(n3nnc4cc(F)ccc43)CC2)c1	0% (inactive)
CCc1cc2c(CN3CCN(CCO)CC3)cc(=O)oc2cc1O	0% (inactive)
